Screens (PubChem)
PfG6PD inh – PfG6PD (Plasmodium falciparum) enzyme inhibition | AID 504690 | PfGluPho enzyme, NADPH resazurin-diaphorase fluorescence | inhibition, % at 20 µM | hit rate 0.78% among 350,000;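 active means inhibition reaching at least a set limit at 20 µM in the primary screen, cut at about 59% in these data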
PfM18AAP inh-1 – PfM18AAP enzyme inhibition; AID 1822; recombinant PfM18AAP, H-Glu-NHMec fluorogenic cleavage; inhibition, % at 7.35 µM; hit rate 1.2% among 290,000;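 active means inhibition above the campaign mean inhibition over all tested compounds plus 3 SD, cut at about 28% in these data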
Cardio protect – protects H9c2 cardiomyocytes from peroxide injury; H2O2 injury protection, ATPLite, 2 h; protection from H2O2 cell death, % at 20 µM; hit rate 0.63% among 360,000;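 active means compounds giving at least 50% protection of heart cells from peroxide-induced death in the single-dose screen, raw or plate-pattern-corrected value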
PHOSPHO1 block – PHOSPHO1 (human) inhibition; AID 1565; recombinant PHOSPHO1, absorbance phosphatase assay; inhibition, % at 13.3 µM; hit rate 1.1% among 290,000; in the data active means inhibition above about 60%
Target sequence (Q8TCT1 whole entry, looked up): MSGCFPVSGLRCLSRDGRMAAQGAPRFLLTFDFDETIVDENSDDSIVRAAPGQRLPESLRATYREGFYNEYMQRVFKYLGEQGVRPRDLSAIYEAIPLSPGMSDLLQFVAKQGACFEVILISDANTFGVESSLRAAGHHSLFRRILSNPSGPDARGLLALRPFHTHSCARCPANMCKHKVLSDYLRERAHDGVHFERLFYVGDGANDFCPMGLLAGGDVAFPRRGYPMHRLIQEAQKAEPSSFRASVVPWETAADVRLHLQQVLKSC
ALR H2O2 inh – human ALR oxidase inhibition via reduced H2O2; AID 485317; P55789; purified ALR, DTT oxidation, H2O2 HRP-luminol luminescence; hit rate 3.8% among 290,000; inhibition, % (concentration not given with the values);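 active means mean replicate inhibition above about 79%, with every replicate also reaching it, limit read from the data; inconclusive means only one of the two criteria met; inactive means mean below limit and not every replicate reaching it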
PfM18AAP inh-2 – PfM18AAP inhibition, confirmation. shares compounds with PfM18AAP inh-1. recombinant PfM18AAP, H-Glu-NHMec fluorogenic cleavage. inhibition, % at 7.35 µM. hit rate 28% among 2,400;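 active means mean inhibition over replicate wells above the hit cutoff set for the earlier primary screen, cut at about 29% in these data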
CTSL1 confirm – Cathepsin L (human) inhibition, confirmation; shares compounds with PfM18AAP inh-1; purified cathepsin L1, Z-Leu-Arg-MCA fluorescence; inhibition, % at 5.96 µM; 2,400 tested, under 10 active;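 active means average inhibition across replicates above the hit cutoff set in the earlier primary screen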
Target sequence (P07711 whole entry, looked up): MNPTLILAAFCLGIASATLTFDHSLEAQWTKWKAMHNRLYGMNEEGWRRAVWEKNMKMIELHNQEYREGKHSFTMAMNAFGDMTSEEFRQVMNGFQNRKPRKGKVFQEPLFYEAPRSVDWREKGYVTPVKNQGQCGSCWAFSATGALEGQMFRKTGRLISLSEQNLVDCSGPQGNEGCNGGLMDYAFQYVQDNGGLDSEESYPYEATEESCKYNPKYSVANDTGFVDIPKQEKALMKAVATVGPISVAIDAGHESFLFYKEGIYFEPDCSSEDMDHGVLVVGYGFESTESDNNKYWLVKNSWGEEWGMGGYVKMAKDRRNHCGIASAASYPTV
A number is an active result; i = inactive; ? = inconclusive; nt = no result given; ! = not active in a repeat. An excerpt weighted towards active compounds, which were near 5.6% of everything screened.

SMILES	PfG6PD inh	PfM18AAP inh-1	Cardio protect	PHOSPHO1 block	ALR H2O2 inh	PfM18AAP inh-2	CTSL1 confirm
O=C(O)c1cccc2c1C(=O)c1ccc(-c3ccc(F)cc3F)cc1S2(=O)=O	i	nt	i	nt	i	nt	nt
Cc1cc(=O)[nH]c2c(N=Nc3ccc(O)cc3)c(N)nn12	i	61	i	i	nt	62	i
COCCn1c(=S)[nH]c2ccc(N(C)C)cc2c1=O	i	40	i	98	97	i	i
COc1ccc(/C=N/NC(=O)c2cc(O)c(O)c(O)c2)cc1Cn1cc([N+](=O)[O-])cn1	i	48	i	i	nt	i	i
CCOC(=O)c1sc(=S)n(C)c1NC(=O)c1ccccc1C	i	35	i	i	i	i	i
N=c1c2ccccc2nnn1-c1ccc(C(F)(F)F)cc1	i	i	i	i	i	nt	nt
CCOC(=O)C1=C(O)/C(=C\c2ccc(O)c(OCC)c2)N=C1C	i	40	i	i	95	i	i
COc1ccc(NC(=S)NCCN2CCC(C)CC2)cc1Cl	i	36	i	i	i	i	i
COc1ccc(NC(=S)NNC(=O)c2cccnc2)cc1OC	i	i	i	i	i	nt	nt
COC(=O)c1ccc(C(=O)OC)c(NC(=O)C2CC(=O)N(C3CCCC3)C2)c1 (stereo not given)	i	nt	i	nt	nt	nt	nt
O=C(O)c1ccc(S(=O)(=O)c2ccc3c(c2)C(=O)N(c2ccc(O)cc2)C3=O)cc1	i	33	i	i	nt	i	i
CCc1noc(C)c1C(=O)NNC(=O)COc1ccccc1C	i	nt	i	nt	nt	nt	nt
O=C(O)CCC(=O)Nc1ccc(Cc2ccc(NC(=O)CCC(=O)O)c(O)c2)cc1O	i	58	i	i	i	i	i
Cc1ccsc1C(=O)N1CCCC1(C)C(=O)NCC(C)C (stereo not given)	nt	nt	i	nt	nt	nt	nt
NS(=O)(=O)c1ccc(CCNC(=O)CSc2nc3c(sc(=S)n3-c3ccccc3)c(=O)[nH]2)cc1	i	nt	i	nt	nt	nt	nt
CCOC(=O)c1c(NC(C)=O)sc2c1CCC(C=O)=C2Sc1ccccc1	i	40	i	91	i	i	i
CCN(CC)S(=O)(=O)c1ccc(NN)nc1	i	45	i	i	i	41	i
Cc1cc(C)n(-c2cc(O)c(-n3nc(C)cc3C)cc2O)n1	i	45.6	i	i	89.1	i	i
COc1ccc2cc(CN(CCc3ccccc3)Cc3nnnn3CC3CCCO3)c(=O)[nH]c2c1 (stereo not given)	i	i	i	i	i	nt	nt
COc1cccc(NC(=O)Nn2cnnc2)c1	i	63	i	i	i	49	i
CCC(C)n1ncn(-c2ccc(N3CCN(c4ccc(O)cc4)CC3)cc2)c1=O (stereo not given)	i	34	i	i	nt	i	i
CCOC(=O)CSCc1nc(-c2ccc(Cl)cc2)oc1C	i	i	i	i	i	nt	nt
COC(=O)C1=C(C(C)=O)C(c2ccc(C)cc2)n2nnnc2N1 (stereo not given)	i	52	i	i	i	i	i
CCC1CCc2c(sc(NC(=O)c3ccco3)c2C(N)=O)C1 (stereo not given)	i	i	i	i	i	nt	nt
O=C1C=C(c2ccc(F)cc2OCc2ccccc2)C[C@@H](c2ccc(F)cc2)C1	i	nt	i	nt	i	nt	nt
SMILES	PfG6PD inh	PfM18AAP inh-1	Cardio protect	PHOSPHO1 block	ALR H2O2 inh	PfM18AAP inh-2	CTSL1 confirm
CCOc1ccccc1NC(=O)CSc1nc(=O)n(Cc2ccccn2)c2c1CCC2	i	nt	i	nt	nt	nt	nt
COc1ccccc1-n1c(CNC(=O)c2cccs2)n[nH]c1=S	i	36	i	i	i	i	i
CSc1ncccc1C(=O)NC1CC(C)(C)Cc2c1cnn2-c1ccccc1C (stereo not given)	i	i	i	i	i	nt	nt
CC(C(=O)Nc1ccc2c(c1)OCCO2)N(C)Cc1c(F)cccc1Cl (stereo not given)	i	i	i	i	i	nt	nt
COc1cc(/C=N/NC(=S)Nc2cccc(S(=O)(=O)N(C)C)c2)cc(OC)c1O	i	43	i	i	nt	i	i
Cc1ccc(-c2nnc(N3CCN(C(=O)CSc4ncn[nH]4)CC3)c3ccccc23)cc1	i	42	i	i	i	i	i
CCN(CC)S(=O)(=O)c1cc([N+](=O)[O-])ccc1NNC(=O)Nc1ccc(Cl)c(Cl)c1	i	50	i	i	i	i	i
O=C(Nc1ccc(Cl)c(Cl)c1)Nn1cnnc1	i	76	i	i	i	71	i
CCC(C)(C)NC(=O)C(c1cccc(OC)c1OC)N(C(=O)CCC(=O)Nc1cc(C)on1)C(C)C (stereo not given)	i	i	i	i	i	nt	nt
Nc1nncn1C(=O)CCc1ccccc1	i	72	i	i	nt	49	i
O=C(CCc1nnc(-c2ccc3c(c2)OCO3)o1)N1CCC(c2ccc(F)cc2)C1 (stereo not given)	i	i	i	i	nt	nt	nt
O=C(CSc1ncccn1)N/N=C/c1cccc(OC2CSC2)c1	i	i	i	i	i	nt	nt
Cc1cc(-c2nn(-c3ccccc3F)cc2CN(C)CC(O)CO)c(C)s1 (stereo not given)	i	i	i	i	i	nt	nt
Cc1cccc(C)c1NC(=O)CSc1nc2ccccc2c(=O)[nH]1	i	i	i	i	i	nt	nt
Cc1ccc(-c2csc(N/N=C/c3ccco3)n2)c(C)c1	i	33	i	i	i	i	i
O=C(c1ccco1)N1CCN(C(=O)N2CCCCC2)CC1	i	89.6	i	i	i	i	i
COCCNc1ccc(-c2nn(C)c(=O)c3ccccc23)cc1[N+](=O)[O-]	i	i	i	i	i	nt	nt
C[C@@H]1CC[C@]2(O[C@H](CCO)C[C@H](O)[C@H]2O)O1	i	nt	i	nt	nt	nt	nt
CC(C)(C)c1ccc(N/N=C(\C#N)S(=O)(=O)C(C)(C)C)cc1	i	i	i	i	i	nt	nt
Cc1ccc(Cc2c(-c3ccc(Cl)cc3)nc3cc(C)c(Br)c(C)n23)cc1	nt	nt	i	nt	nt	nt	nt
Cc1nn(-c2nc3ccccc3[nH]2)c(=O)c2ccccc12	i	i	i	i	i	nt	nt
Nc1cc(-c2ccccc2)ccc1O	i	35!	i	i	99	i	i
CC1CN(C(C)C)C(C)CC1OC(=O)c1ccccc1 (stereo not given)	i	i	i	i	i	nt	nt
N#Cc1c(N2C(=O)Nc3ccccc3N2O)sc2c1CCCCCC2	i	35	i	i	i	i	i
COc1c(Cl)cc(Cl)cc1CNCCO	i	i	i	i	nt	nt	nt
SMILES	PfG6PD inh	PfM18AAP inh-1	Cardio protect	PHOSPHO1 block	ALR H2O2 inh	PfM18AAP inh-2	CTSL1 confirm
O=C(CN1CCN(S(=O)(=O)c2ccc(F)cc2)CC1)c1ccc(O)c(O)c1	i	73	i	i	nt	34	i
CCCCn1c(N)c(N(CCOC)C(=O)C2CC(=O)N(c3cccc(SC)c3)C2)c(=O)[nH]c1=O (stereo not given)	i	nt	i	nt	i	nt	nt
Cc1ccc(S(=O)(=O)N2CCOCC2)cc1NC(=O)CSc1ccc(Cl)cc1	i	nt	i	nt	i	nt	nt
Nc1nncn1C(=O)CCCOc1ccccc1	i	35	i	i	i	50	i
COc1ccc(-c2cc(C(=O)NC3CCCC3)c3ccccc3n2)cc1OC	i	nt	i	nt	i	nt	nt
O=S(=O)(Nc1ccc2c(c1)nc1n2CCN(Cc2ccccc2)C1)c1ccccc1	i	60	i	i	nt	i	i
